Bioassay records from PubChem.
DT40 TDP1 no CPT: qHTS for Inhibitors of human tyrosyl-DNA phosphodiesterase 1 (TDP1): qHTS in cells in absence of CPT | Potency, µM (highest dose often 46.2 µM), without a hit: at the highest dose activity change, negative = growth inhibition, most hits filed as inhibitors | DT40 Tdp1-/- hTDP1 cells, no CPT, ATP luminescence, 48 h | 15% of 420,000 active; note: potency is the fitted concentration of half-maximal effect; nearly all actives have a fitted effect of over 55% in size
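Luminescent ATP content (CellTiter-Glo) served as the growth readout. Knockout chicken DT40 cells expressing human TDP1 were exposed to compounds without camptothecin for a minimum 48 hr at 37 °C.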
IL-1B inflam inh: qHTS for Inhibitors of Inflammasome Signaling: IL-1-beta AlphaLISA Primary Screen | THP-1 LPS/ATP IL-1B secretion, AlphaLISA, 16 h; active compounds read low | activity change, % at 57.5 µM | 4.7% of 360,000 active; in the data active = activity change below about -50%; inconclusive = mostly about -30% to -49%
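Secreted IL-1B measured by AlphaLISA bead assay after 16 h compound exposure of THP-1 cells; compounds (final up to 57.5 uM) added 1 h before LPS (250 ng/mL) and ATP (1.25 mM) stimulation; lower signal means less secretion.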
HT1080 IDH1KD tx: qHTS for induction of synthetic lethality in tumor cells producing 2HG: qHTS for the HT-1080-IDH1KD cell line; HT-1080 IDH1 knockdown viability, ATP luminescence, 48 h; Potency, µM (titrated, usually from 46.1 µM), without a hit: top-dose activity, negative = toxicity, most hits filed as cytotoxic; 2% of 360,000 active; AID 686971, 2013;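 note: potency is the fitted concentration of half-maximal effect; 0% = DMSO wells and -100% = cell-free medium wells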
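Cytotoxicity counter-line: IDH1KD HT-1080, 48 h, CellTiter-Glo. Curves classed by r2, magnitude and activity.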
TDP1 cell CPT: qHTS for Inhibitors of human tyrosyl-DNA phosphodiesterase 1 (TDP1): qHTS in cells in presence of CPT. chicken DT40 Tdp1-/-;hTDP1 cells + 20 nM CPT, ATP luminescence, 48 h. Potency, µM (doses to about 46.2 µM), inactives show at the top dose activity change, negative = growth inhibition, usual class: inhibitors. 12% of 420,000 active; note: potency is the fitted concentration of half-maximal effect; nearly all actives have a fitted effect of over 55% in size
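Chicken DT40 Tdp1-/- cells complemented with human TDP1, 400 cells/well, exposed to compounds plus 20 nM camptothecin for at least 48 h at 37 C; viability read as ATP content by CellTiter-Glo luminescence.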
HT1080NT lethal: qHTS for induction of synthetic lethality in tumor cells producing 2HG: qHTS for the HT-1080-NT fibrosarcoma cell line; Potency, µM (titrated, usually from 46.1 µM), for the others: at the highest dose activity, negative = less viability, usual class: cytotoxic; HT-1080-NT fibrosarcoma viability, CellTiter-Glo ATP luminescence, 48 h; 1.6% of 360,000 active;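 note: NT is the 2HG producing partner of a matched IDH1 knockdown line; potency is the fitted concentration of half-maximal effect; 0% = DMSO-treated cells and -100% = media-only wells without cells; nearly all actives have a fitted effect of over 55% in size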
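Viability by CellTiter-Glo luminescence after 48 h compound exposure at 37C of HT-1080-NT cells (750/well, RPMI, 5% FBS). % activity scaled between DMSO wells and medium-only wells, then curve-fitted and categorized by curve class.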
* = called active by the depositor; [ ] = another dose, or the depositor's remark. An excerpt weighted towards active compounds, which were near 19% of everything screened. Unless noted, calls come from the whole dose curve; as a rule, active = well fitted curve in the direction sought with a large enough effect; inconclusive = small, poorly fitted or top-dose-only effect, or another doubt; inactive = no such curve, though single readings can be large; an effect the other way counts as inactive or inconclusive. Unless noted, % is set by controls: 0 for no effect and ±100 for the full control effect.

How did O=C(CCOc1ccccc1)Nc1ccnn1C1CCN(CCc2ccccc2)CC1 do in these assays?
DT40 TDP1 no CPT: -25.5%; IL-1B inflam inh: -51.5*; HT1080 IDH1KD tx: -2.0%; TDP1 cell CPT: inconclusive; HT1080NT lethal: -5.8%

What do the screens show for `O=C(/C=C/c1ccccc1)Nc1ccc(CN2CCOCC2)cc1`?
DT40 TDP1 no CPT: inconclusive; IL-1B inflam inh: 0.0; HT1080 IDH1KD tx: 7.3%; TDP1 cell CPT: inconclusive; HT1080NT lethal: 2.8%

What do the screens show for `CC(Cl)C(=O)NC(=O)NC12CC3CC(CC(C3)C1)C2` (configuration not stated)?
DT40 TDP1 no CPT: 20.6µM*; IL-1B inflam inh: 0.0; HT1080 IDH1KD tx: -6.4%; TDP1 cell CPT: 16.4µM*; HT1080NT lethal: -7.9%

What do the screens show for `Cc1ccc(C(=O)OCN2C(=O)c3ccccc3C2=O)o1`?
DT40 TDP1 no CPT: -3.5%; IL-1B inflam inh: -11.1; HT1080 IDH1KD tx: -5.7%; TDP1 cell CPT: -19.3%; HT1080NT lethal: 2.9%

How did CCCCCCSc1ccc([C@H]2N[C@@](CC(C)C)(C(=O)OC)[C@H]3C(=O)N(CC)C(=O)[C@@H]23)cc1 do in these assays?
DT40 TDP1 no CPT: 20.6µM*; IL-1B inflam inh: 15.9; HT1080 IDH1KD tx: 1.4%; TDP1 cell CPT: 20.6µM*; HT1080NT lethal: -12.8%

Results for CC(C)N1CCCC(C)(C(=O)Nc2ccccc2)C1 (configuration not stated) ?
DT40 TDP1 no CPT: 2.9%; IL-1B inflam inh: 14.3; HT1080 IDH1KD tx: inconclusive; TDP1 cell CPT: 0.8%; HT1080NT lethal: 13.4%

What do the screens show for `CC(C)CN(CC(C)C)CC(O)COc1ccc([N+](=O)[O-])cc1` (configuration not stated)?
DT40 TDP1 no CPT: 18.4µM*; IL-1B inflam inh: inconclusive; HT1080 IDH1KD tx: 0.9%; TDP1 cell CPT: inconclusive; HT1080NT lethal: -4.0%

What do the screens show for `O=C(O)CN(c1ccccc1)S(=O)(=O)c1cc(C(F)(F)F)cc(C(F)(F)F)c1`?
DT40 TDP1 no CPT: 0.3%; IL-1B inflam inh: 2.4; HT1080 IDH1KD tx: 2.7%; TDP1 cell CPT: -10.9%; HT1080NT lethal: -3.5%

How did CCCCN(C(=O)Cc1cccc(F)c1)c1c(N)n(CCC)c(=O)[nH]c1=O do in these assays?
DT40 TDP1 no CPT: -2.7%; IL-1B inflam inh: -1.3; HT1080 IDH1KD tx: 29.1%; TDP1 cell CPT: -17.4%; HT1080NT lethal: 15.1%

How did COC(=O)[C@@]1(Cc2ccc(F)cc2)[C@H]2c3cc(C(=O)N4CCCC4)n(CCc4ccc(OC)c(Br)c4)c3C[C@H]2CN1C(=O)c1ccccc1 do in these assays?
DT40 TDP1 no CPT: 18.4µM*; IL-1B inflam inh: -67.0*; HT1080 IDH1KD tx: 0.8%; TDP1 cell CPT: inconclusive; HT1080NT lethal: 8.7%

How did COc1ccc(C(=O)N/C(=C\c2ccco2)C(=O)NC2CCS(=O)(=O)C2)cc1 (configuration not stated) do in these assays?
DT40 TDP1 no CPT: -18.9%; IL-1B inflam inh: -10.4; HT1080 IDH1KD tx: 16.5%; TDP1 cell CPT: inconclusive; HT1080NT lethal: 6.7%

How did Cc1noc(C)c1C(=O)OCC(=O)c1ccc[nH]1 do in these assays?
DT40 TDP1 no CPT: -0.4%; IL-1B inflam inh: -3.0; HT1080 IDH1KD tx: 14.8%; TDP1 cell CPT: 0.2%; HT1080NT lethal: 16.2%

Results for CCc1cccc(OCC2Cn3c(nc4c3c(=O)n(C)c(=O)n4C)O2)c1 (configuration not stated) ?
DT40 TDP1 no CPT: inconclusive; IL-1B inflam inh: 38.3; HT1080 IDH1KD tx: inconclusive; TDP1 cell CPT: inconclusive; HT1080NT lethal: -21.6%

What do the screens show for `Cc1sc2ncnc(SCC(=O)NC(=O)c3cccn3C)c2c1C`?
DT40 TDP1 no CPT: inconclusive; IL-1B inflam inh: 54.5; HT1080 IDH1KD tx: inconclusive; TDP1 cell CPT: 0.9%; HT1080NT lethal: inconclusive

How did CCOC(=O)C1=C(CN2CCN(C(=O)c3ccco3)CC2)NC(=O)NC1c1ccccc1 (configuration not stated) do in these assays?
DT40 TDP1 no CPT: -19.0%; IL-1B inflam inh: 4.6; HT1080 IDH1KD tx: 1.9%; TDP1 cell CPT: -1.0%; HT1080NT lethal: -14.3%

What do the screens show for `COc1ccccc1C(=O)NNC(=S)NC(=O)c1cc(OC)c(OC)c(OC)c1`?
DT40 TDP1 no CPT: 6.51µM*; IL-1B inflam inh: 121.9; HT1080 IDH1KD tx: inconclusive; TDP1 cell CPT: 18.4µM*; HT1080NT lethal: -18.3%

What do the screens show for `O=C(NCc1ccco1)c1ccc2nccnc2c1`?
DT40 TDP1 no CPT: -9.2%; IL-1B inflam inh: 0.0; HT1080 IDH1KD tx: 22.0%; TDP1 cell CPT: -2.8%; HT1080NT lethal: 18.3%

What do the screens show for `COc1ccc(CCCNC(=O)C2Cc3c(-c4ccc(NC(C)=O)cc4)ccnc3O2)cc1` (configuration not stated)?
DT40 TDP1 no CPT: 18.4µM*; IL-1B inflam inh: -19.1; HT1080 IDH1KD tx: 16.4µM*; TDP1 cell CPT: 16.4µM*; HT1080NT lethal: inconclusive

How did CCOc1ccc(S(=O)(=O)N(CC(=O)N2CCc3ccccc32)Cc2ccco2)cc1 do in these assays?
DT40 TDP1 no CPT: inconclusive; IL-1B inflam inh: -18.4; HT1080 IDH1KD tx: -13.1%; TDP1 cell CPT: 18.4µM*; HT1080NT lethal: 0.9%

How did CCOC(=O)Cn1c(=N)n(CCOc2ccc(Br)cc2)c2ccccc21 do in these assays?
DT40 TDP1 no CPT: 16.4µM*; HT1080 IDH1KD tx: -12.5%; TDP1 cell CPT: 23.1µM*; HT1080NT lethal: -0.5%

Results for COc1ccc(CN2CCN(S(=O)(=O)c3ccccc3)CC2)c(OC)c1 ?
DT40 TDP1 no CPT: 14.6µM*; IL-1B inflam inh: 15.5; HT1080 IDH1KD tx: 6.9%; TDP1 cell CPT: inconclusive; HT1080NT lethal: 2.8%

Results for CC1CC(C)CN(CCCNC(=O)CN2C(=O)CSc3ccc(S(=O)(=O)N4CCCCC4)cc32)C1 (configuration not stated) ?
DT40 TDP1 no CPT: -6.6%; IL-1B inflam inh: -60.0*; HT1080 IDH1KD tx: 1.4%; TDP1 cell CPT: inconclusive; HT1080NT lethal: -2.9%

How did COc1cccc(-n2nc(-c3ccnn3-c3ccccc3)c(=O)n(C)c2=O)c1 do in these assays?
DT40 TDP1 no CPT: inconclusive; IL-1B inflam inh: inconclusive; HT1080 IDH1KD tx: 0.1%[9.24 µM]; TDP1 cell CPT: -3.1%; HT1080NT lethal: -0.5%

What do the screens show for `COc1ccc(CCN(C)C(=O)Cn2c(=O)oc3ccccc32)cc1OC`?
DT40 TDP1 no CPT: -11.7%; IL-1B inflam inh: 24.4; HT1080 IDH1KD tx: 0.0%; TDP1 cell CPT: -0.6%; HT1080NT lethal: 14.0%
